Out of some 360,000 compounds screened, about 2,800 (0.78%) were called active. Many of the other results were omitted from the sample, so actives are more common in it than they were. Values without a mark were called inactive. No stated cut-off is given here; in the data, active means inhibition above about 26%; inactive means the rest.

In this assay the test system is Nicotinate-nucleotide adenylyltransferase NadD (Staphylococcus aureus N315). The assay is described as follows: inhibitors of S. aureus NadD, primary screen, biochemical, colorimetric, uHTS (AID 602399). Conditions: purified NadD enzyme, colorimetric absorbance read-out; at 20 µM; stronger effect = higher value.
As to `Brc1cnc(N2CCCC2)nc1N1CCCCC1`, the inhibition – broadly, the relative decrease from the control value, in per cent – is -5%.

In the case of `O=C(NC(Nc1nc2ccc([N+](=O)[O-])cc2s1)(C(F)(F)F)C(F)(F)F)c1ccccc1`, the inhibition was -2.21%.

For `O=C1N(Cc2ccc3c(c2)OCO3)c2ccccc2C1(O)c1c[nH]c2ccccc12` (configuration not stated), the inhibition was 34.1% (active).

In the case of `Cc1c(C(=O)N(C)CCc2cnn(C)c2)oc2c(F)cccc12`, the inhibition was -0.376%.

As to `CC(C)(C)NC(=O)C(c1ccncc1)N(C(=O)CNC(=O)c1ccco1)c1ccc2c(c1)OCO2` (configuration not stated), the inhibition was -2.29%.

As to `CCOC(=O)c1ccn(S(=O)(=O)c2ccc(C)cc2)c1-c1ccccc1`, the inhibition was -0.973%.

With `Cc1cccc(C)c1-n1nnnc1C1(C)CCC(=O)N1CCOc1ccccc1` (configuration not stated), the inhibition is -5.82%.

`Cc1ccc(N2C(=O)C3N=NN(CC(=O)N4N=C(c5cccc6ccccc56)CC4c4ccccc4)C3C2=O)cc1` (configuration not stated): the inhibition is 45.4% (active).

Consider `Cc1noc(/C=C/c2ccco2)c1S(=O)(=O)N1CCC(C(=O)Nc2ccc(Cl)cn2)CC1`, for which the inhibition was 16.8%.

For the compound `CC(=O)Nc1ccc(S(=O)(=O)N2CCC(C(=O)NC3CC3)CC2)cc1`, the inhibition was 3.08%.

For `C#CCOCCOCCOCCNc1nc(N2CCN(C(=O)CCCCCCCCCCNC(=O)Cn3cc(CCCCCN)nn3)CC2)nc(N2CCN(C(=O)CCCCCCCCCCNC(=O)[C@H](CO)n3cc(CCCSC)nn3)CC2)n1`, the inhibition was 46.8% (active).

On to `CC1CN(C(=O)c2ccccc2NS(=O)(=O)c2cccc([N+](=O)[O-])c2)CC(C)O1` (configuration not stated), for which the inhibition was 4.4%.

For `CCNc1nc(SCCOc2ccccc2)nc(N(C)C)n1`, the inhibition is -6.51%.

As to `O=C1Nc2cc(Cl)c(Cl)cc2N(O)N1c1cc(Cl)cc(Cl)c1`, the inhibition is -1.38%.

For `Cc1ccc(NC(=O)COc2ccc(-n3ccnc3)cc2)cc1Cl`, the inhibition was -3.03%.

`CCn1c(SCC(=O)N/N=C/c2ccccc2OCC(=O)O)nnc1-c1ccc(C(C)(C)C)cc1`: the inhibition is 5.5%.

As to `CC(C)CC1C(=O)N(Cc2cn(CC3CCCCC3)nn2)CCS(=O)(=O)N1Cc1ccc(-c2ccc(Cl)cc2)cc1` (configuration not stated), the inhibition was 2.74%.

For the compound `COc1cc(OC)cc(C(=O)NNC(=O)Cc2cccs2)c1`, the inhibition is 10.7%.

On to `COC(=O)c1cn(C)c2ccc(S(=O)(=O)N3CC(C)CC(C)C3)cc2c1=O` (configuration not stated), for which the inhibition was 0.79%.

In the case of `CC(=O)N1c2ccc(S(=O)(=O)N3CCC(C(=O)NC4CCCCC4C)CC3)cc2CC1C` (configuration not stated), the inhibition is 1.28%.

As to `c1ccc(CN2CCC(N=C3NN=C(c4ccc5c(c4)OCCO5)CS3)CC2)cc1`, the inhibition is 17%.

With `CCOC(OCC)c1ccc(/C=C\c2nccc(N)n2)cc1`, the inhibition is -3.79%.

With `CCCCCCC(=O)Nc1nc(C)c(-c2csc(Nc3cccc(OC)c3)n2)s1`, the inhibition is 17.7%.

For `CNC(=S)NNC(=O)c1oc2nc(-c3ccccc3)cc(-c3ccco3)c2c1N`, the inhibition was 11.9%.

With `COC(=O)[C@]12CCCCC=C1N(Cc1ccc(Cl)cc1Cl)C(=O)[C@H](CC(=O)NCc1cccc3ccccc13)C2`, the inhibition was 16.3%.

As to `Oc1ccc(-c2cccc(-c3ccc(O)cc3)c2)cc1`, the inhibition is 0.612%.

On to `CC(C)c1nnc(NC(=O)CCC(=O)N2CCN(c3cccc(Cl)c3)CC2)s1`, for which the inhibition was 1.72%.

As for `Cc1c2cnn(CC(=O)NCc3ccccn3)c(=O)c2c(C)n1Cc1ccc(Cl)cc1`, the inhibition is 0.351%.

For `O=C(CSc1nc2ccc(Nc3nc(N4CCOCC4)nc(N4CCOCC4)n3)cc2s1)NCc1ccco1`, the inhibition is 8.01%.

On to `Cc1cc(C(=O)N/N=C/c2ccc(O)c([N+](=O)[O-])c2)c(C)n1-c1ccc(F)cc1`, for which the inhibition was 33.3% (active).

For the compound `CC(=O)Nc1ccc(C(=O)Nc2cccc(S(=O)(=O)NC3=NCCC3)c2)cc1`, the inhibition was 7.82%.

Consider `C/C(CC(=O)Nc1ccc(Cl)cc1)=N\NC(=O)C(=O)NCCO`, for which the inhibition was 2.33%.

`O=C(N/N=C/c1ccccn1)c1cccc(NC(=O)c2ccc(Cl)cc2)c1`: the inhibition is 6.47%.

For `CC(C)c1ccc2c(c1)c(SC(C)(C)C)c(CC(C)(C)C(=O)O)n2Cc1ccc(Cl)cc1`, the inhibition was 31.8% (active).

As to `COc1ccc([N+](=O)[O-])cc1C1NN=C(c2cccc3ccccc23)S1` (configuration not stated), the inhibition was 17.6%.

As for `O=C1Nc2ccc(Br)cc2/C1=N/N=C/C1=C(N2CCOCC2)C(=C\c2ccccc2)/CC1`, the inhibition was 30.5% (active).

For the compound `Cc1nn(-c2ccc(F)cc2)c(Cl)c1/C=C(/CCC(=O)O)c1nc2ccccc2s1`, the inhibition is 6.39%.

Turning to `CC1(C(=O)NCc2ccc3c(c2)OCO3)CCN1C(=O)Cc1cccc2ccccc12` (configuration not stated), the inhibition is -4.65%.

Turning to `CCOC(=O)[C@]12CCCC=C1N(Cc1ccc(Cl)cc1Cl)C(=O)[C@H](CC(=O)N1CCCCC1)C2`, the inhibition was -1.55%.

`O=C(Nc1cccc(-c2nc3ccccc3[nH]2)c1)c1ccc(C(=O)Nc2cccc(-c3nc4ccccc4[nH]3)c2)cc1`: the inhibition was 33.1% (active).

With `NC(c1csc(NC(=O)Nc2ccccc2Oc2ccccc2)n1)c1ccccc1Cl` (configuration not stated), the inhibition is 40.7% (active).

As for `CC(=O)Nc1ccc(NC(=O)C(C)n2c3ccccc3c3nc(=O)cc(C)n32)cc1` (configuration not stated), the inhibition is 1.71%.

On to `O=C(N1CCOCC1)N(Cc1ccccc1)c1ccccn1`, for which the inhibition was -0.327%.

On to `CN(C(=O)CC1C(=O)NCCN1Cc1ccc(F)cc1Cl)C1CCCCC1` (configuration not stated), for which the inhibition is 3.03%.

As to `Cc1cc(-c2n[nH]c(=S)n2/N=C/C(Br)=C/c2ccccc2)n[nH]1`, the inhibition was 17.3%.

Take `CN(C)CCN1CCN(c2cc(-c3cccc(Cl)c3)nc3ccnn23)CC1`: the inhibition was -0.61%.

As for `COc1ccc(-n2c(SCC(=O)Nc3sc4c(c3C#N)CCCC4)nnc2-c2ccc(O)cc2)cc1`, the inhibition is 33.1% (active).

On to `CCc1nn(CCCC(=O)Nc2ccc(C)c(C)c2)c(=O)c2cc3occc3n12`, for which the inhibition is 5.14%.

For the compound `C=CCn1c(SCc2cccc(F)c2)nc2cc(C(=O)N3CCC(C(N)=O)CC3)ccc2c1=O`, the inhibition is -4.38%.

As for `Cc1nc(N)nc(Cl)c1CCC1OCCO1`, the inhibition is -2.19%.

Regarding `Cc1ccc(N(CC(=O)NCC2CCCO2)C(=O)CNS(=O)(=O)c2ccc(Cl)cc2)cc1` (configuration not stated), the inhibition is 2.66%.

Turning to `NS(=O)(=O)c1ccc(NC(=O)COC(=O)c2c3c(nc4ccccc24)/C(=C\c2ccc4c(c2)OCO4)CCC3)cc1`, the inhibition was 54.7% (active).

On to `COc1ccc(-c2ccc(CN3C(C(C)C)C(=O)N(Cc4cn(CC5CCCCC5)nn4)CCS3(=O)=O)cc2)cn1` (configuration not stated), for which the inhibition was 4.8%.

`CCOC(=O)C1=CCC(c2ccc(F)cc2)N(S(=O)(=O)c2ccc(C)cc2)C1` (configuration not stated): the inhibition is -6.49%.

Consider `COC(=O)c1ccc(COc2ccc(/C=C/C(=O)c3ccc(OC)c(CSCC(=O)O)c3)cc2OC)cc1`, for which the inhibition is 20.9%.

`COC(=O)c1ccc(C(=O)OC)c(NC(=S)N2CCN(c3ccc(F)cc3)CC2)c1`: the inhibition was -1.25%.

Regarding `FC(F)(F)c1ccnc(Oc2ccc(C3=NCCS3)cc2)c1`, the inhibition is -2.78%.

`CC(=O)c1ccc(Nc2nc(C(N)c3ccccc3Cl)cs2)cc1` (configuration not stated): the inhibition was -4.95%.

Regarding `CS(=O)(=O)c1sc2nc(-c3ccccc3)cc(-c3ccccc3)c2c1N`, the inhibition is 43.8% (active).

As for `O=C(Cc1ccc(-n2c(=O)[nH]c3ccccc3c2=O)cc1)N1CCN(c2cccc(Cl)c2)CC1`, the inhibition is 6.86%.

Consider `CCOc1ccc(S(=O)(=O)N2CCCCC2)cc1NC(=O)CN1CCCC1c1cccs1` (configuration not stated), for which the inhibition is 5.31%.

As to `COc1ccc(OC)c(C(=O)c2coc3ccc(OC)cc23)c1`, the inhibition was -4.74%.

Consider `O=c1oc(-c2ccccc2NS(=O)(=O)c2ccc(Cl)cc2)nc2ccccc12`, for which the inhibition is 10.9%.

On to `COC(=O)c1ccc(CSc2nnc(NC(C)C)s2)cc1`, for which the inhibition is -1.36%.

Turning to `CCn1cc(C(=O)NCCCN2CCCCCC2)c(=O)c2cc(S(=O)(=O)N3CCc4ccccc4C3)ccc21`, the inhibition was 25.6% (active).

As to `CC(=O)Nc1cc(-c2ccc(N3CCN(C)CC3)cc2)cn2c(-c3ccc(F)cc3)cnc12`, the inhibition was 0.533%.

For the compound `Cn1c2c(c(=O)n(C)c1=O)[C@@H]1c3c(ccc4ccccc34)OC[C@@H]1CO2`, the inhibition was 1.89%.

In the case of `Cc1c(CN2CCCCC2)c(O)n(CCO)c(=O)c1C#N`, the inhibition was -2.39%.

As for `O=C(NCC(O)c1nc2ccccc2[nH]1)c1ccc(Br)cc1` (configuration not stated), the inhibition is -3.28%.

In the case of `S=c1[nH]nc(-c2cccs2)n1/N=C/c1cn(-c2ccccc2)nc1-c1ccc(Cl)cc1`, the inhibition was 32.6% (active).

As for `CC(C)COC(=O)c1ccc(NC(=O)C2C3C=CC(C3)C2C(=O)O)cc1` (configuration not stated), the inhibition is 3.38%.

`CCOC(=O)N1CCN(S(=O)(=O)c2cc3c(cc2C)NC(=O)CO3)CC1`: the inhibition is 6.26%.

Take `COC(=O)c1ccc2nc(-c3ccc(C)cc3)c(Cc3ccc(OC)cc3C)n2c1`: the inhibition is 31.6% (active).

With `COc1cccc(C(O)c2nc(-c3ccc(C)c(C)c3)cs2)c1` (configuration not stated), the inhibition is -4.75%.

Take `O=C(/C=C/c1ccco1)NC(=S)N1CCCCC1`: the inhibition was 0.202%.

As for `C=C(C)CNC(=S)N/N=C/c1ccccc1OCC(=O)O`, the inhibition was 11.3%.

In the case of `Cc1cccc(CCNS(=O)(=O)c2ccc3c(c2)NC(=O)CO3)c1`, the inhibition was -0.563%.

Take `N#CNC1=NCN(CCc2ccccc2)CN1`: the inhibition is 3.37%.

In the case of `Cc1nc(N2CCN(c3ccccn3)CC2)c2c(C)c(C(=O)Nc3ccc(F)c(Cl)c3)sc2n1`, the inhibition is 29.5% (active).

For the compound `O=C(CCN1CCCCC1)N=Nc1c(O)[nH]c2ccccc12`, the inhibition was -5.32%.

For `C=CCN1C(=O)C(O)(CC(=O)c2ccccn2)c2ccccc21` (configuration not stated), the inhibition is 13.4%.

Regarding `Cc1ccn2c(-c3csc(Nc4ccc(C(=O)O)cc4)n3)c(C)nc2c1`, the inhibition is -7.16%.

As for `Cc1ccccc1OCC(=O)N(Cc1cccc(F)c1)C1CCS(=O)(=O)C1` (configuration not stated), the inhibition is -3.33%.

In the case of `Cc1ccc(CC2CC(=O)N(c3nc(C)cc(C)n3)C2=O)cc1` (configuration not stated), the inhibition was -0.638%.

In the case of `COC(=O)c1ccc(C2NC(=O)NC(C)=C2C(=O)N(C)C)cc1` (configuration not stated), the inhibition was -2.37%.

As to `O=C(NCC1CCCCC1)NCC1CCCCC1`, the inhibition is 2.72%.

For the compound `COc1cccc(N(CC(=O)NC2CCCCCC2)S(=O)(=O)c2ccccc2)c1`, the inhibition is -2.69%.

The values are drawn from PubChem BioAssay AID602399 (Sanford-Burnham Center for Chemical Genomics, 2012).
